{"source": "ChEMBL document CHEMBL4513135", "about": "“CO-ADD screening of IQOG CSIS (Spain) compounds”", "note": "Measured potencies and affinities stand elsewhere."}
{"tested_on": "Staphylococcus aureus", "conditions": "Concentration 32 ug.mL-1; ASSAY_TEST Inhibition of Bacterial Growth; detection method Absorption (OD600); MEDIA CAMHB; plate type 384well; NBS; CORNING #3640; time 18 hr", "units": {"Inhibition": "%"}}
{"smiles": "N#CC1=C(Cl)Oc2c(ccc3ccccc23)C1c1ccc([N+](=O)[O-])cc1", "note": "(centres undefined)", "Inhibition": 7.21}
{"smiles": "Nc1c2c(nc3nc4ccccc4nc13)CCCC2", "Inhibition": 36.81}
{"smiles": "Nc1c2c(nc3c1C(c1ccc([N+](=O)[O-])cc1)c1ccc4ccccc4c1O3)CCCC2", "note": "(centres undefined)", "Inhibition": -9.37}
{"smiles": "Cc1ccc(C(O)SNNc2nc(C)nc3c2c(C)nn3-c2ccccc2)cc1", "note": "(centres undefined)", "Inhibition": 4.03}
{"smiles": "COc1ccc2c(c1)cc(CNc1ccccc1)n2C", "Inhibition": 20.09}
{"smiles": "COc1ccc(C2c3c(ccc4ccccc34)OC(=NBr)C2(Br)C#N)cc1", "note": "(centres undefined)", "Inhibition": 37.33}
{"smiles": "Cc1ccc2nc(Cl)c(/C=N/NCc3ccccc3)cc2c1", "Inhibition": 26.2}
{"smiles": "N#Cc1c(NC2CCC(Cc3ccccc3)CC2)nc(NC2CCN(Cc3ccccc3)CC2)c(C#N)c1-c1ccccc1", "note": "(centres undefined)", "Inhibition": 4.21}
{"smiles": "Cc1nc2c(cc1C#N)c(N)nn2C", "Inhibition": 30.49}
{"smiles": "C#CCNc1nc(NCCCCC2CCN(Cc3ccccc3)CC2)c(C#N)cc1C#N", "Inhibition": 5}
{"smiles": "Cc1ccc(C(O)SNNc2ncnc3c2c(C)nn3-c2ccccc2)cc1", "note": "(centres undefined)", "Inhibition": 5.38}
{"smiles": "Cc1[nH]nc2c1C(c1ccc(O)c(O)c1)C(C#N)=C(N)O2", "note": "(centres undefined)", "Inhibition": 9.09}
{"smiles": "Cc1ccc(CNNC(N)=O)cc1.Cl", "Inhibition": 4.52}
{"smiles": "CCOC(=O)C1=C(C)OC(N)=C(C#N)C1c1cccs1", "note": "(centres undefined)", "Inhibition": 8.64}
{"smiles": "CCOC(=O)C1=C(C)OC(N)=C(C#N)C1c1ccc(F)cc1", "note": "(centres undefined)", "Inhibition": 19.76}
{"smiles": "Cl.OCCCC1CCNCC1", "Inhibition": 22.6}
{"smiles": "CN(C)c1nc2nc3c(c(N)c2c(-c2ccccc2)c1C#N)CCCC3", "Inhibition": 5.71}
{"smiles": "CC(C)(C)OC(=O)Nc1ccc(Br)cn1", "Inhibition": 40.42}
{"smiles": "CNN=C1N=C(SCc2ccccc2)SC1=O", "Inhibition": 8.05}
{"smiles": "COc1ccccc1C1C(C#N)=C(N)Oc2[nH]nc(C)c21", "note": "(centres undefined)", "Inhibition": 9.32}
{"smiles": "CSC1=NC(=Cc2cn(C)c3ccccc23)C(=O)N1C", "Inhibition": 3.9}
{"smiles": "CCOC(=O)/C(C#N)=C\\c1ccc(Cl)cc1", "Inhibition": 19.96}
{"smiles": "Cn1c(CNNC(=O)c2ccco2)cc2ccccc21", "Inhibition": 1.86}
{"smiles": "O=C(O)n1ccc2ccccc21", "Inhibition": 10.57}
{"smiles": "Cc1ccc(C2c3c(nc4c(c3N)CCCC4)Oc3ccc4ccccc4c32)cc1", "note": "(centres undefined)", "Inhibition": 10.92}
{"smiles": "C#CCN(C)Cc1cc2cc(OCCC3CCN(Cc4ccccc4)CC3)ccc2n1C.Cl", "Inhibition": 28.43}
{"smiles": "CCOC(=O)C1=C(C)OC(N)=C(C#N)C1c1cccnc1", "note": "(centres undefined)", "Inhibition": -6.34}
{"smiles": "O=C1SC(SCc2ccccc2)=NC1=Cc1cccc(OCc2ccccc2)c1", "Inhibition": -1.09}
{"smiles": "CCOC(=O)c1c(C)nc(/N=N/c2nc(C)c(C(=O)OCC)c(-c3ccccc3)c2C#N)c(C#N)c1-c1ccccc1", "Inhibition": 11.27}
{"smiles": "CC#CCN.Cl", "Inhibition": 31.78}
{"smiles": "COc1ccc(C2c3ccc4ccccc4c3Oc3nc4c(c(N)c32)CCCC4)c(OC)c1", "note": "(centres undefined)", "Inhibition": -6.11}
{"smiles": "COc1ccc2cc(C3C(C(C)=O)=C(C)Oc4nc5c(c(N)c43)CCC5)c(Cl)nc2c1", "note": "(centres undefined)", "Inhibition": 7.35}
{"smiles": "COc1ccc2c(c1)cc(CN(C)Cc1cn(Cc3ccccc3)nn1)n2C", "Inhibition": 6.23}
{"smiles": "COc1cc(C2c3ccc4ccccc4c3Oc3nc4c(c(N)c32)CCCC4)ccc1O.Cl", "note": "(centres undefined)", "Inhibition": -4.49}
{"smiles": "O=C(NNCc1ccco1)c1cc2ccccc2[nH]1", "Inhibition": -6.59}
{"smiles": "N#CC1=C(Cl)Oc2c(ccc3ccccc23)C1c1ccccc1", "note": "(centres undefined)", "Inhibition": 14.99}
{"smiles": "CC1Cc2c(Cl)nc3nc4c(c(N)c3c2NC1=O)CCCC4", "note": "(centres undefined)", "Inhibition": 46.7}
{"smiles": "Clc1ccc(-c2cn3ccccc3n2)cc1", "Inhibition": 13.75}
{"smiles": "O=C1NC(=O)C(=Cc2ccccc2)N1", "Inhibition": 16.19}
